Experimental data: the supplement of paper PMC9023506
Where a name gives a salt, the structure may show the parent alone.

Each compound was assayed on Danio rerio larvae (5 dpf) (assay: activity during first hour (no stimuli), difference vs DMSO (percentage points (treated minus DMSO)); higher = more of the behaviour than the DMSO vehicle control). Details: 10 µM; exposure time: 3 h pre-incubation + 3 h imaging.
Method: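 5-dpf wild-type zebrafish larvae were imaged in 96-well plates. They were treated with 190 Tocris FDA-approved drugs at 10 µM (1 µl/ml DMSO) for 3 h before and 3 h during imaging at 28.5 °C, 48 larvae per drug. Automated image analysis gave % time moving and optomotor responses. Values are drug group mean minus DMSO vehicle mean (n=844), in percentage points, for 10 behaviours.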

SMILES	activity during first hour
CCN(C)C(=O)Oc1cccc([C@H](C)N(C)C)c1 [Rivastigmine tartrate]	6.97
CC(C)C[C@H]1C(=O)N2CCC[C@H]2[C@]2(O)O[C@](NC(=O)[C@@H]3C=C4c5cccc6[nH]c(Br)c(c56)C[C@H]4N(C)C3)(C(C)C)C(=O)N12 [Bromocriptine mesylate]	15.2
O=c1[nH]c2ccccc2n1C1CCN(CCCC(c2ccc(F)cc2)c2ccc(F)cc2)CC1 [Pimozide]	-12.5
C=C1C[C@@H]2[C@H](CC[C@]3(C)C(=O)CC[C@@H]23)[C@@]2(C)C=CC(=O)C=C12 [Exemestane]	-19.6
COc1ccc(C(CN(C)C)C2(O)CCCCC2)cc1 (configuration not stated) [Venlafaxine hydrochloride]	-22.5
N[C@@H]1C[C@H]1c1ccccc1 [Tranylcypromine hydrochloride]	-14.1
CC[C@@H](C(N)=O)N1CCCC1=O [Levetiracetam]	7.99
Cc1cccc([C@H](C)c2c[nH]cn2)c1C [Dexmedetomidine hydrochloride]	-27.8
COc1cc2c(cc1OC)C1CC(=O)C(CC(C)C)CN1CC2 (configuration not stated) [Tetrabenazine]	3.91
CC(O)(CS(=O)(=O)c1ccc(F)cc1)C(=O)Nc1ccc(C#N)c(C(F)(F)F)c1 (configuration not stated) [Bicalutamide]	4.47
CN1C[C@H](C(=O)N[C@]2(C)O[C@@]3(O)[C@@H]4CCCN4C(=O)[C@H](Cc4ccccc4)N3C2=O)C[C@@H]2c3cccc4[nH]cc(c34)C[C@H]21 [Dihydroergotamine mesylate]	4.7
C=CCN1C[C@H](C(=O)N(CCCN(C)C)C(=O)NCC)C[C@@H]2c3cccc4[nH]cc(c34)C[C@H]21 [Cabergoline]	-9.57
